# Where “and” joins values, the source holds several entries; their conditions need not be identical. Equal entries are not always repeated.
# System: K562
# Experiment: cell viability relative to vehicle control; higher = less cytotoxic
# Details: 10 µM; SRSF2 genotype: SRSF2 P95H/wt
# How it was run: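 Each screen used CRISPR-edited mutant and wild-type clones from four leukaemia lines. Compounds were acoustically dispensed at a single 10 µM dose, and CellTiter-Glo luminescence was read after 48 h with the supernatant first removed. Viability was analysed in Genedata Screener and given as percent of the on-plate vehicle control.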
row,SMILES,cell viability
1,O=C(O)c1ccc(C=C2SC(=S)N(c3cccc(C(F)(F)F)c3)C2=O)cc1,94.1% and 97.2%
2,Cc1cn([C@H]2C[C@H](O)[C@@H](CO)O2)c(=O)[nH]c1=O [Thymidine],98.3% and 88%
3,C[C@]12CC[C@@H]3c4ccc(OC(=O)c5ccccc5)cc4CC[C@H]3[C@@H]1CC[C@@H]2O [Estradiol Benzoate],62.1% and 62.4%
4,O=C(O)c1ccc(Cl)cc1O [4-Chloro-2-hydroxybenzoic acid],108% and 109%
5,C[C@H]1O[C@@H](Oc2c(-c3cc(O)c(O)c(O)c3)oc3cc(O)cc(O)c3c2=O)[C@@H](O)[C@@H](O)[C@@H]1O [Myricitrin (Myricitrine)],94.5% and 101%
6,OC[C@H]1O[C@H](OCC2O[C@@H](O)[C@H](O)[C@@H](O)[C@@H]2O)[C@H](O)[C@@H](O)[C@H]1O (stereo not given in full) [Melibiose],108% and 104%
7,CO[C@@]12[C@H](COC(N)=O)C3=C(C(=O)C(C)=C(N)C3=O)N1C[C@@H]1N[C@@H]12 [Mitomycin C],17.1% and 28%
8,CN1C(C(=O)Nc2ccccn2)=C(O)c2ccccc2S1(=O)=O [Piroxicam (Feldene)],99.5% and 103%
9,NC(=O)c1cn(Cc2c(F)cccc2F)nn1 [Rufinamide (Banzel)],101% and 104%
10,O=c1c(-c2ccc(O[C@@H]3O[C@H](CO)[C@@H](O)[C@H](O)[C@H]3O)cc2)coc2cc(O)cc(O)c12 [Sophoricoside],104% and 106%
11,CCOc1cc([C@@H](CS(C)(=O)=O)N2C(=O)c3cccc(NC(C)=O)c3C2=O)ccc1OC,102% and 98.7%
12,Cc1cc2c(C(=O)NCC(C)c3ccccc3)c(O)c(O)cc2c(O)c1-c1c(C)cc2c(C(=O)NCC(C)c3ccccc3)c(O)c(O)cc2c1O (stereo not given) [Sabutoclax],1.68% and 1.16%
13,O=S(=O)(NCCSSCCNS(=O)(=O)c1cc(Cl)ccc1Cl)c1cc(Cl)ccc1Cl,80.6% and 84.4%
14,CCN(CC)c1ccc2cc(C(=O)O)c(=O)oc2c1 [7-(Diethylamino)coumarin-3-carboxylic acid],112% and 101%
15,CCOC(=O)[C@H](CCc1ccccc1)N[C@@H](C)C(=O)N1[C@H](C(=O)O)C[C@@H]2CCC[C@@H]21 [Ramipril (Altace)],86.6% and 88.3%
16,O=c1oc2c(O)c(O)cc3c(=O)oc4c(O)c(O)cc1c4c23 [Ellagic acid],92.7% and 105%
17,OCC1OC(OC2OC(CO)C(O)C(O)C2O)C(O)C(O)C1O [D-(+)-Trehalose Anhydrous],109% and 105%
18,O=c1[nH]cnc2[nH]ncc12 [Allopurinol Sodium (Aloprim)],90.9% and 86.7%
19,Cc1cc(C2CCCCC2)n(O)c(=O)c1 [Ciclopirox (Penlac)],54.8% and 52%
20,CC(=O)CCc1ccccc1 [Benzylacetone],100% and 103%

row,SMILES,cell viability
1,Clc1ccc(C(Cn2ccnc2)OCc2c(Cl)cccc2Cl)c(Cl)c1 (stereo not given) [Isoconazole nitrate (Travogen)],73.3% and 76.4%
2,COc1c(O)c(C)cc2c1C(=O)c1c(O)cccc1C2=O [Obtusifolin],103% and 105%
3,NCCOCCOCCNC(=O)Cc1ccc(Nc2nc(NCc3ccc(F)cc3)nc(NCC3CCCCC3)n2)cc1 [AP-III-a4 (ENOblock)],81.5% and 90.7%
4,CC(=O)OC(CC(C)C1=C2CC(O)C3C4(C)CCC(=O)C(C)(C)C4CCC3(C)C2(C)CC1)C1OC1(C)C (stereo not given) [Alisol B Acetate],81.3% and 84.2%
5,O=C(c1cccc(Cl)c1F)N1CCN(Cc2cccc(Nc3nccs3)n2)CC1,44.2% and 57.2%
6,O=C(/C=C/n1cnc(-c2cc(C(F)(F)F)cc(C(F)(F)F)c2)n1)N1CC(F)(F)C1,27.6% and 15.9%
7,CC(=O)Cc1cc(=O)c2c(C)cc(O)c([C@@H]3O[C@H](CO)[C@@H](O)[C@H](O)[C@H]3O)c2o1 [Aloesin],101% and 97.6%
8,CCOC(=O)c1c(C)n(C)c2ccc(O)cc12 [Mecarbinate],108% and 99.1%
9,CC(/C=C/C=C(\C)C(=O)O[C@@H]1O[C@H](CO)[C@@H](O)[C@H](O)[C@H]1O)=C\C=C\C=C(C)\C=C\C=C(/C)C(=O)O[C@@H]1O[C@H](CO[C@@H]2O[C@H](CO)[C@@H](O)[C@H](O)[C@H]2O)[C@@H](O)[C@H](O)[C@H]1O [Crocin II],109% and 106%
10,Cc1c(C)c(NCC(=O)N(C)C2CCN(Cc3ccc(C(N)=O)cc3)CC2)c(C)c(C)c1N,103% and 95.7%
11,C[C@@H]1C[C@H]2[C@@H]3CCC4=CC(=O)C=C[C@]4(C)[C@@]3(Cl)[C@@H](O)C[C@]2(C)[C@@]1(OC(=O)c1ccco1)C(=O)CCl [Mometasone furoate],91.2% and 98.8%
12,N=C(N)c1ccc(OCCCCCOc2ccc(C(=N)N)cc2)cc1 [Pentamidine isethionate],53.9% and 50%
13,CC(=O)OC/C=C(/C)CCC=C(C)C [Neryl acetate],98.4% and 101%
14,CN1CCN(CCCN2c3ccccc3Sc3ccc(C(F)(F)F)cc32)CC1 [Trifluoperazine 2HCl],25.7% and 36.9%
15,COc1ccc2[nH]cc(CCNC(C)=O)c2c1 [Melatonin],104% and 109%
16,Clc1cccc(-c2nnnn2Cc2cccnc2)c1Cl,103% and 112%
17,C[C@@]12C[C@H](c3ccoc3)O[C@@]13C[C@H](OC3=O)[C@H]1[C@H]2C[C@@H]2C[C@H]1C(=O)O2 [Diosbulbin B],103% and 104%
18,COc1c(O[C@@H]2O[C@H](CO)[C@@H](O)[C@H](O)[C@H]2O)cc2occ(-c3ccc(O)cc3)c(=O)c2c1O [Tectoridin],93% and 87.4%
19,COc1ccc(C2CNC(=O)C2)cc1OC1CCCC1 (stereo not drawn) [S-(+)-Rolipram],94.7% and 105%
20,O=C(O)[C@]1(Cc2cccc(Nc3nccs3)n2)CC[C@@H](Oc2cccc(Cl)c2F)CC1,17.3% and 19.3%
